# The source made the active and inactive calls. The calls were made as follows: active = hit-call score of the fitted dose curve at least 0.9, where 1 is the maximum; inactive = score below 0.9.
# Read-out: Glutathione S-transferase M3 (GSTM3), GSTM3 (gene 2947)
# Test: LTEA_HepaRG_GSTM3: Life Technologies and Expression Analysis (LTEA) Assay for Glutathione S-transferase M3 (GSTM3) using HepaRG (AID 2283501)
# Details: mRNA level, 48 h; actives raise or lower the signal
# Procedure: LTEA_HepaRG is a cell based, multiplexed-readout assay that uses HepaRG, a human liver cell line, with measurements taken at 48 hours after chemical dosing on a 96-well plate.LTEA_HepaRG_GSTM3 is one of 102 assay component(s) measured in the LTEA HepaRG cell culture assay. It is a marker of Oxidative Stress.Data from the assay component LTEA_HepaRG_GSTM3 was analyzed into 1 endpoint. This assay endpoint, LTEA_HepaRG_GSTM3, was analyzed with bidirectional fitting relative to DMSO as the negative control and baseline of activity. Using a type of inducible reporter, measures of mRNA induction for gain or loss-of-signal activity can be used to understand regulation of transcription factor activity. To generalize the intended target to other relatable targets, this assay endpoint is annotated to the transferase intended target family, where the subfamily is alkyl and aryl transferase.
# A total of 1060 chemcials from the ToxCast library were tested in eight-point concentration-response experiments. Cell culture and cytotoxicity assays were conducted at Thermo Fisher Scientific's Custom Services facility (Madison, WI). A single lot of human HepaRG cells (Thermo Fisher Scientific, Frederick, MD) was used for the cell culture experiments. 96-well format collagen type I coated plates of human HepaRG cells were prepared using established methods. Briefly, cryopreserved HepaRG cells were thawed, plated at a density of approximately 100,000 cells/well in HepaRG Thaw, Plate, and General Purpose media (HPRG770, Thermo Fisher Scientific), and incubated for 48 hours. 0.5% DMSO was selected as vehicle control to balance the requisite need of DMSO in HepaRG cultures to maintain differentiation (for example, baseline metabolism, proportions of hepatocytes vs. cholangiocytes), while enabling further hepatic receptor pathway activation (for example, PXR and CAR) in response to chemical exposure. 48 hours after plating, the culture medium was replaced with HepaRG Serum-Free Incudtion Media. Cells were exposed to each test chemical in duplicate and maintained in CO2 incubators for another 48 hours. Chemical plates were thawed to room temperature and 200x concentrations of treatment groups were prepared. 8-point conentration-reponse curves were made with the highest exposure at 100 uM, followed by half-log dilutions, all in 0.5% DMSO. Each test plate contained variouse controls, induction positive controls (1mM phenobarbital), cytotoxicity positive controls ([…] aflatoxin B1), vehicle controls (0.5% DMSO), and total lysis controls (0.5% DMSO). Cell morphology images were taken using an Essen IncuCyte FLR automated microscope, with six 96-well plates imaged in about 24 minutes. Images were captured and exported and JPEG files. Spent culture media was transfered to black-well plates for the LDH assay, and remaining media was sorted at -80 C for later use. Cells were treated with RLT buffer and frozen until shipped for gene expression analysis. Total RNA was isolated from the cell suspension in 75 uL of Buffer RLT (Qiagen, Germantown, MD 20874) by Quintiles/Expression Analysis (Durham, NC) using a custom isolation procedure. Total RNA from each plate well was transferred to a preamplification plate. Fluidigm's 96.96 Dynamic ArrayTM (Fluidigm, Amsterdam, the Netherlands) technology was used for gene expression analyses by quantitative reverse transcription polymerase chain reaction (qRT-PCR, performed by Quintiles/Expression Analysis, Durham, NC)89. Standard TaqManTM Assays (Applied Biosystems/ThermoFisher Scientific, Foster City, CA) were used to assess the expression of 93 genes selected based on their selectivity and sensitivity to important hepatic receptors known to be modulated by environmental chemicals; importance in human hepatocyte functionality; and hepatotoxicity. […]
SMILES,outcome,AC50
COc1cc(C(C)C)c2c(c1)S(=O)(=O)N(COc1cc(=O)n3cccc(OCCN4CCCCC4)c3n1)C2=O,inactive,
c1ccc2ncccc2c1,inactive,
COCc1nnc(-c2ccc[n+]([O-])c2)n1-c1c(Cl)c(Cl)cc2[nH]c(=O)c(=O)[nH]c12,inactive,
Cc1nccn1-c1ccc(Sc2cccc(C3(C(N)=O)CCOCC3)c2)cc1,,23.8 µM (active)
CCCCCCCCCCCCCCO,inactive,
CCCCCCCC1CCC(=O)O1 (stereo not given),inactive,
CCCCCCCCCCCCCCCCOS(=O)(=O)O,inactive,
CCOC(N)=O,inactive,
OC(Cn1cncn1)(Cn1cncn1)c1ccc(F)cc1F,inactive,
CCN(CC)C(=S)SSC(=S)N(CC)CC,inactive,
O=S(=O)(O)c1ccc(N=Nc2c(O)ccc3cc(S(=O)(=O)O)ccc23)cc1,inactive,
C=CN1CCCC1=O,inactive,
OCC(CO)(CO)CO,inactive,
CCc1cccc(CC)c1N,inactive,
CCCCCCCCCC,inactive,
CCCCN1C(=O)[C@@H]([C@H](O)C2CCCCC2)NC(=O)C12CCN(Cc1ccc(Oc3ccc(C(=O)O)cc3)cc1)CC2,,4.76 µM (active)
CNC(C)=O,inactive,
O=C(NO)C1(NS(=O)(=O)c2ccc(Oc3ccc(F)cc3)cc2)CCOCC1,inactive,
CC(C)c1nnc2ccc(-c3ocnc3-c3cc(F)ccc3F)cn12,inactive,
NNC(=O)c1ccncc1,inactive,

SMILES,outcome,AC50
O=C(O)c1ccc2c(c1)nc(C(=O)NC1CCN(C3CC3)CC1)n2Cc1cc(-c2ccc(Cl)s2)on1,inactive,
NC(=O)NN=Cc1ccc([N+](=O)[O-])o1,inactive,
OCCOCCOCCO,inactive,
COc1cc2c(c(OC)c1OC)-c1ccc(OC)c(=O)cc1[C@@H](NC(C)=O)CC2,inactive,
C=CCc1cc(S(=O)(=O)c2ccc(O)c(CC=C)c2)ccc1O,inactive,
CCCCC(CC)C(=O)OCCOCCOCCOC(=O)C(CC)CCCC (stereo not given),inactive,
CCCc1ccccc1,inactive,
OC(CCl)CCl,inactive,
NC(=O)N(O)[C@@H]1COc2cc(OCc3ccccc3)ccc21,inactive,
CC1(C)C(=O)N(Cl)C(=O)N1Cl,inactive,
O=C(O)[C@H](O)[C@@H](O)C(=O)O,inactive,
OCCNCCO,inactive,
Cn1c(=O)c2[nH]cnc2n(C)c1=O,inactive,
CCn1nc(C)c2c1C(=O)NCC(c1ccc(O)cc1)=N2,inactive,
COS(C)(=O)=O,inactive,
c1ccc2cc3ccccc3cc2c1,inactive,
CCc1ccc(O)c(C(C)(C)C)c1,inactive,
C[C@@H](Oc1ccc(CNC(=O)c2cccnc2Oc2ccc3c(c2)OCO3)c(F)c1)C(=O)O,inactive,
CC(=O)c1ccccc1,inactive,
O=S1(=O)CCCO1,inactive,

# Source: PubChem BioAssay (EPA / NIEHS)
